# Reference: PubChem BioAssay (NCATS)
# Inconclusive results are not listed. Values without a mark were called inactive. The source made the active and inactive calls. The call rests on the fitted dose curve; in most records, active means well fitted cell-killing curve with a large enough effect; inconclusive means small, poorly fitted or top-dose-only effect, or effect the other way; inactive means no such curve, though single readings can be large or run the other way.
# Assay: Quantitative High-Throughput drug screen in 47 multiple myeloma cell lines against the NCATS MIPE library collection: H1112_PLB cell viability assay (AID 1918967; further: nearly all actives have a fitted effect of over 30% in size)
# Conditions: H1112 myeloma cells viability, ATP luminescence, 48 h; series mostly up to 45.8 µM; viability: at the top concentration
# Source text: PI: Beverly A. Mock Ph.D.
# Laboratory of Cancer Biology and Genetics,
# Center for Cancer Research, National Cancer Institute,
# National Institute of Health, Bethesda, Maryland
# Drug resistance and disease progression are common in multiple myeloma (MM) patients, underscoring the need for new therapeutic combinations. […] We hypothesized that effective combinations would reduce MYC expression and enhance p16 activity. […] These preclinical data identify potentially useful drug combinations for evaluation in drug-resistant MM and reveal potential mechanisms of combined drug sensitivity.
# Described herein is the primary MIPE qHTS used to cherrypick compounds. Validated compounds were then further tested for potential synergistic activiy.
# [1] Peat TJ, Gaikwad SM, Dubois W, Gyabaah-Kessie N, Zhang S, Gorjifard S, Phyo Z, Andres M, Hughitt VK, Simpson RM, Miller MA, Girvin AT, Taylor A, Williams D, D'Antonio N, Zhang Y, Rajagopalan A, Flietner E, Wilson K, Zhang X, Shinn P, Klumpp-Thomas C, McKnight C, Itkin Z, Chen L, Kazandijian D, Zhang J, Michalowski AM, Simmons JK, Keats J, Thomas CJ, Mock BA. Drug combinations identified by high-throughput screening promote cell cycle transition and upregulate Smad pathways in myeloma. Cancer Lett. 2023 Aug 1;568:216284. doi: 10.1016/j.canlet.2023.216284. Epub 2023 Jun 24. PMID: 37356470; PMCID: PMC10408729.
# SEQUENCE No. (e.g., 1, 2, 3, etc.); […] (e.g., Cells, Incubation, Reagent, etc.); VALUE and DESCRIPTION.
# 1; Cells; 5 uL; white, solid bottom 1536-well Greiner assay plate.
# 2; Compounds; 23 nL; Kalypsis pin tool (Wako USA) equipped with a 1536-well pin head to transfer to the assay plates.
# 3; Incubation; 48 hours; 37C incubation.
# 4; Reagent;5uL; CellTiter Glo (Promega).
# 5; Detector; 425V; Luminescence; Viewlux PerkinElmer.
# NOTES (numbers refer to Sequence numbers above)
# 1. The cell-based screening methods employed in this study were like those previously published. Briefly, the corresponding myeloma cell lines were screened in 1,536-well plates with 500 cells, 5-uL per well for inhibition of cell viability (assessed by measuring ATP levels with CellTiterGlo).
# 2. NCATS MIPE 4.0 library of approved and investigational drugs were added using the Kalypsis pin tool. Wells treated with DMSO only for 100% viability and media only wells for 0% viability were used as controls.
# 3. The assay plates were covered and incubated for 48 hours in a 37C, 5% CO2 incubator with controlled humidity.
# 4. After 48 hours, CellTilter-GloTM luminescent substrate mix (Promega) reagent was added to the assay plate and plates we incubated for 5 min at room temperature.
# 5. Signal was measured as median relative luminescence units on a ViewLux (PerkinElmer) multiplate reader.
# [1] Heske CM, Davis MI, Baumgart JT, Wilson K, Gormally MV, Chen L, Zhang X, Ceribelli M, Duveau DY, Guha R, Ferrer M, Arnaldez FI, Ji J, Tran HL, Zhang Y, Mendoza A, Helman LJ, Thomas CJ. Matrix Screen Identifies Synergistic Combination of PARP Inhibitors and Nicotinamide Phosphoribosyltransferase (NAMPT) Inhibitors in Ewing Sarcoma. Clin Cancer Res. 2017 Dec 1;23(23):7301-7311. doi: 10.1158/1078-0432.CCR-17-1121. Epub 2017 Sep 12. PMID: 28899971; PMCID: PMC6636827.
# Potency means the concentration at half of the fitted maximal effect.
Compound,viability,Potency
CCC1(c2ccc(N)cc2)CCC(=O)NC1=O (stereo unspecified),99.6%,
C[C@]12CCC(=O)C=C1CC[C@@H]1[C@H]3CC[C@](C)(O)[C@@]3(C)CC[C@@H]12,98.3% [at 92.2 µM],
O=C(O)CCCc1ccc(N(CCCl)CCCl)cc1,82.5%,
COc1cc(OC)c(OC)cc1C=O,125%,
CN1C(=O)CCS(=O)(=O)C1c1ccc(Cl)cc1 (stereo unspecified),,16.6 µM (active)
O=P1(N(CCCl)CCCl)NCCCO1 (stereo unspecified),90.6%,
CN1C(=O)COc2c(C(=O)NC3CN4CCC3CC4)cc(Cl)cc21 (stereo unspecified),125%,
C[C@]12CC[C@@H]3c4ccc(OC(=O)N(CCCl)CCCl)cc4CC[C@H]3[C@@H]1CC[C@@H]2OP(=O)(O)O,120%,
CC(C)C[C@H](CN)CC(=O)O,117%,
CC(C)c1cccc(C(C)C)c1O,110%,
C[C@](O)(CS(=O)(=O)c1ccc(F)cc1)C(=O)Nc1ccc(C#N)c(C(F)(F)F)c1,,0.662 µM (active)
